# Experimental data as given in PubChem BioAssay AID686979 (National Center for Advancing Translational Sciences (NCATS), 2013).
# About 50,000 (12%) of roughly 420,000 compounds were called active. About 26% were inconclusive and are not listed. This is one part of a sample in which actives are shown more often than they occur. Values without a mark were called inactive. Calls follow the shape of the dose curve; as a rule, active = well fitted inhibition curve with a large enough effect; inconclusive = small, poorly fitted or top-dose-only effect; inactive = flat fitted curve, though single readings scatter.
# Assay: qHTS for Inhibitors of human tyrosyl-DNA phosphodiesterase 1 (TDP1): qHTS in cells in presence of CPT; also: nearly all actives have a fitted effect of over 55% in size
# Settings: chicken DT40 Tdp1-/-;hTDP1 cells + 20 nM CPT, ATP luminescence, 48 h; series mostly up to 46.2 µM; activity change, negative = growth inhibition: at the top concentration
# How it was run: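 Chicken DT40 Tdp1-/- cells stably complemented with human TDP1 were seeded at 400 cells/well in medium containing 20 nM camptothecin, exposed to pin-transferred compounds, and grown at 37 °C for at least 48 hr. Viability was read as ATP luminescence.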
# % is scaled to controls: 0 for no effect and ±100 for the full control effect; potency is read from the fitted curve at half-maximal effect.
Compound,"activity change, negative = growth inhibition [%]",Potency
CCc1ccc(N(C(=O)c2csnn2)C(C(=O)NC2CCCCC2)c2ccncc2)cc1 (stereo unspecified),5.47,–
CCNC(=O)CC1C(=O)N(c2ccc(OC)cc2)C(=O)N1CCOC (stereo unspecified),-3.13,–
COCCn1nnnc1C(c1cc2ccc(OC)cc2[nH]c1=O)N1CCc2ccccc2C1 (stereo unspecified),-27.8,–
CC(Sc1nc(-c2ccccc2)cc(C(F)(F)F)n1)C(=O)Nc1ccc2c(c1)OCO2 (stereo unspecified),-27.9,–
Cc1ccccc1NC(=O)Cc1nc(COC(=O)c2ccc(C(F)(F)F)cc2)cs1,-13,–
O=c1c(-c2ccccc2Cl)c[nH]n1-c1ccccc1,-13.2,–
CCN(CC)CCNC(=O)CCCCCn1c(=O)[nH]c2cc(C(=O)OC)ccc2c1=O,-21.7,–
Cc1ccc(C(=O)NNC(=O)OC(C)(C)C)c(Cl)c1,14.3,–
COc1cccc(NC(=O)c2ccc(Cn3cc([N+](=O)[O-])cn3)o2)c1,-21.4,–
CC(=O)Nc1ccc(Oc2ccc3c(c2)C(=O)NC3=O)cc1,25.5,–
C[C@H](NC(=O)c1nc[nH]c1C(=O)NCC(=O)OC(C)(C)C)C(=O)OCc1ccccc1,-15.4,–
Cn1c(=O)sc2cc(NS(=O)(=O)c3ccc(C(C)(C)C)cc3)ccc21,-14,–
CCOC(=O)c1cn[nH]c1NC(=S)Nc1ccccc1,-2.15,–
CC1CCN(CCCn2c(SCC(=O)NC3CCCC3)nc3ccccc3c2=O)CC1,8.67,–
CCc1cccc(NC(=O)c2cc(-c3ccccc3)n[nH]2)c1,-27.1,–
CCC(=O)Nc1ccc2c(c1)nc(CCN1CCN(c3ccccn3)CC1)n2C,11.1,–
CCCNC(=S)NC1CC2CCCC(C1)N2CC(C)C (stereo unspecified),-8.26,–
COc1cc(/C=N\NC(=O)CNC(=O)c2cccc([N+](=O)[O-])c2)ccc1O,-1.83,–
COc1cc2nc(N3CCCN(C)CC3)nc(NC(C)C)c2cc1OC,–,12.6 µM (active)
Cn1c(=O)c2c(nc(NCCc3ccccc3)n2Cc2ccccc2)n(C)c1=O,–,5.8 µM (active)
O=C(N/C(=C\c1ccc([N+](=O)[O-])cc1)C(=O)N1CCCCC1)c1ccco1,1.48,–
COc1cccc(CNC(=O)C2CCCN(c3ncnc4c3nc3n4CCCCC3)C2)c1 (stereo unspecified),–,23.1 µM (active)
CC(C)Oc1ccc(Cc2n[nH]c(=S)n2Cc2ccccc2)cc1Cl,-11.9,–
CC1CN(C(=S)Nc2ccc(S(N)(=O)=O)cc2)CC(C)O1 (stereo unspecified),–,inactive
C/C(=N\NC(=O)c1nc(C)cc(C)n1)c1ccccc1,10.9,–
Cc1oc2c(F)c(F)c(F)c(F)c2c1S(=O)(=O)Nc1cccc(C(F)(F)F)c1,–,11.6 µM (active)

Compound,"activity change, negative = growth inhibition [%]",Potency
Cc1ccc(C(=O)NC2CCN(C(=O)Nc3ccccc3Cl)CC2)cc1,-7.58,–
C/C(=N\NS(=O)(=O)c1ccc(Cl)cc1)c1ccc(NC(=O)c2ccco2)cc1,-3.84,–
O=C(NNS(=O)(=O)c1ccc(F)cc1)c1cnccn1,13.9,–
CCOC(=O)C1CCN(c2ncnc3c2oc2ccc(Br)cc23)CC1,-22.5,–
Cc1cccc(CSc2nc3ccncc3n2Cc2ccc(C(=O)O)cc2)c1,-0.967,–
COc1ccccc1N1CCN(CCCNC(=O)c2cnn(-c3ccccc3Cl)c2C2CCN(C(=O)OC(C)(C)C)CC2)CC1,–,8.2 µM (active)
Cc1ccc(O)c(NC(=O)c2cc(-c3ccco3)on2)c1,6.69,–
NC(=O)N/N=C\c1cccs1,-2.34,–
COC(=O)c1sc(NC(=O)COC(=O)C2CCC2)c(C(=O)OC)c1C,-9.82,–
CCCC(C(=O)n1nc(C)cc1C)C(NS(=O)(=O)c1ccc(C)cc1)c1ccccc1 (stereo unspecified),–,16.4 µM (active)
CCC(=O)Oc1cccc(C(=O)Nc2ccc(-c3nnc(-c4ccco4)o3)cc2)c1,–,6.51 µM (active)
COc1ccccc1N1CCN(Cc2cc(OC)c3c(c2)OCO3)CC1,-23.6,–
O=C(Nc1cc(C(F)(F)F)ccc1Cl)c1ccc2c(c1)CCN2S(=O)(=O)c1ccccc1,–,18.4 µM (active)
CCCCC(=O)OC1=CN(Cc2ccccc2)S(=O)(=O)c2ccccc21,12.4,–
Cc1cccc(N(C)C(=O)CS(=O)(=O)c2cccc3nsnc23)c1,-6.53,–
CCOc1cccc(/C=N/NC(=S)NCCN2CCOCC2)c1O,–,4.11 µM (active)
COc1cccc(CN2CCC(C(=O)NC(c3ccc4c(c3)OCO4)c3ccccn3)CC2)c1 (stereo unspecified),1.86,–
Cc1cc(Br)ccc1NC(=O)c1sc2ncn(CC(=O)N3CCN(c4ccccn4)CC3)c(=O)c2c1C,-23.7,–
O=C(CCSCc1ccccc1F)N1CCN(c2ccc(Cl)cc2)CC1,–,23.1 µM (active)
Cc1cc(Oc2ccc(Cl)cc2)nc(SCC(=O)c2ccccc2)n1,–,23.1 µM (active)
Cc1ccc(CN(C)Cc2cc(=O)oc3cc(C)c(Cl)cc23)cc1,-11.4,–
COCc1cc(=O)n2[nH]c(C)c(-c3ccccc3)c2n1,-2.85,–
O=C(O)c1ccc(/C=N/NC(=S)NCc2ccccc2)cc1,5.08,–
O=C(Nc1ccccc1C(=O)NCC1CCCO1)c1ccccc1F (stereo unspecified),6.83,–
CCOC(=O)c1sc(N)c(C#N)c1COC(=O)C1=COCCO1,0.608,–
